Assay results: PubChem BioAssay (EPA / NIEHS)
The source made the active and inactive calls. The calls were made as follows: active = hit-call score of the fitted dose curve at least 0.9, where 1 is the maximum; inconclusive = response in the unintended direction; inactive = score below 0.9.

Each compound was assayed against Estrogen receptor (Homo sapiens) (UniProt P03372) (assay: OT_ERa_GFPERaERE_0120: Odyssey Thera (OT) 2-hour HeLa Transcription Induction Assay for Estrogen Receptor (AID 2283382)).
Protocol: OT_ERa_GFPERaERE_0120 is a cell-based, single-readout assay that uses HeLa, a human cervix cell line, with measurements taken at 2 hours after chemical dosing in a 384-well plate.OT_ERa_GFPERaERE_0120 is one of one assay component(s) measured or calculated from the OT_ERa_GFPERaERE_0120 assay. It is designed to make measurements of fluorescent protein induction, a form of inducible reporter, as detected with optical microscopy: fluorescence microscopy signals by Microscopy technology.Data from the assay component OT_ERa_GFPERaERE_0120 was analyzed into 1 assay endpoint. This assay endpoint, OT_ERa_EREGFP_0120, was analyzed in the positive analysis fitting direction relative to DMSO as the negative control and baseline of activity. Using a type of inducible reporter, measures of receptor for gain-of-signal activity can be used to understand the reporter gene at the pathway-level as they relate to the gene ESR1. Furthermore, this assay endpoint can be referred to as a primary readout, because the performed assay has only produced 1 assay endpoint. To generalize the intended target to other relatable targets, this assay endpoint is annotated to the nuclear receptor intended target family, where the subfamily is steroidal.
All assay endpoints are quantified using high content image analysis algorithms.

Chain of Estrogen receptor (Homo sapiens) (P03372 whole entry, looked up): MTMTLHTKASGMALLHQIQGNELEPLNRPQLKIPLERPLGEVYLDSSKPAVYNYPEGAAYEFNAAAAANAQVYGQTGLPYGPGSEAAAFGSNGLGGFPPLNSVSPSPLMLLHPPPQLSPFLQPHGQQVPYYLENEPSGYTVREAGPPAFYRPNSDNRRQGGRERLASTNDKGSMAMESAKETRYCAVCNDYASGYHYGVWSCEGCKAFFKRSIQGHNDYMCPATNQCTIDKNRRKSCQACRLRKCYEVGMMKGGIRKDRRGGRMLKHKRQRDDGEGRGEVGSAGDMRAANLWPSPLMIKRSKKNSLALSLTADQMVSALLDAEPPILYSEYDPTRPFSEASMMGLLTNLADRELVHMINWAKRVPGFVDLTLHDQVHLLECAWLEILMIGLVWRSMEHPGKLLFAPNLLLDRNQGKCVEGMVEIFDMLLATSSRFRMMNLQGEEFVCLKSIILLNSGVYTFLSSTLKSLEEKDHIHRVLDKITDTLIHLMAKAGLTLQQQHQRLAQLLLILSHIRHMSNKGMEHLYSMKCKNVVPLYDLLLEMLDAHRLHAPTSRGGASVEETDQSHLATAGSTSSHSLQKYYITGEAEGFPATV

| Compound | outcome | AC50 |
| --- | --- | --- |
| [Co] | inactive |  |
| CC/C=C\CCOC(C)=O | inactive |  |
| CC(C)OC(=O)c1ccccc1C(=O)OC(C)C | inactive |  |
| CN(C)Cc1ccccc1O | inactive |  |
| CC(Cc1ccc(O)c(O)c1)C(C)Cc1ccc(O)c(O)c1 (configuration not stated) |  | 1470 nM (active) |
| CCCCCCOC(=O)c1ccccc1O | inactive |  |
| COC(=O)C1CCC(C(=O)OC)CC1 (configuration not stated) | inactive |  |
| CCCCCCOC(=O)c1ccccc1 | inactive |  |
| O=C(OCCOCCOCCOC(=O)c1ccccc1)c1ccccc1 | inactive |  |
| CNC(=S)NC | inactive |  |
| CCN(Cc1cccc(S(=O)(=O)O)c1)c1ccc(C(=C2C=CC(=[N+](CC)Cc3cccc(S(=O)(=O)O)c3)C=C2)c2ccc(O)cc2S(=O)(=O)[O-])cc1 | inactive |  |
| CC(CCl)OP(=O)(OC(C)CCl)OC(C)CCl (configuration not stated) | inactive |  |
| CCCCC(CC)COP(=O)(O)OCC(CC)CCCC (configuration not stated) | inactive |  |
| C1COCCN1 | inactive |  |
| C#C[C@]1(O)CC[C@H]2[C@@H]3CCc4cc(OC)ccc4[C@H]3CC[C@@]21C |  | 29.4 nM (active) |
| CCCCOc1ccc(N)cc1 | inactive |  |
| O=S(=O)(O)c1ccc2ccccc2c1 | inactive |  |
| Cc1ccc(S(=O)(=O)NCl)cc1 | inactive |  |
| c1ccc(B(c2ccccc2)c2ccccc2)cc1 |  | 45800 nM (active) |
| Cc1cc(C)cc(O)c1 | inactive |  |
| CCCCCCC(C)OC(=O)CCCCC(=O)OC(C)CCCCCC (configuration not stated) | inactive |  |
| C(=C(c1ccccc1)c1ccccc1)c1ccccc1 |  | 1520 nM (active) |
